# From PubChem BioAssay
# Only some compounds are listed: those with a hit (about 2.8% of all), similar ones and a draw of the others.
# FEN1 inhibitor – qHTS Assay for the Inhibitors of Human Flap endonuclease 1 (FEN1); Recombinant FEN1 flap cleavage, fluorescence, 15 min; Potency, µM (titrated, usually from 114 µM), actives largely listed as inhibitors; hit rate 0.35% among 390,000; AID 588795, 2011; further: nearly all actives have a fitted effect of over 65% in size
#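 In this screen, 50 nM flap DNA substrate was added to 10 nM FEN1 pretreated with compound for 15 min at room temperature; cleavage was followed with reads at 0 and 15 min, and Hill fitting gave concentration–response parameters.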
# Pol beta inh – qHTS Assay for Inhibitors of DNA Polymerase Beta; Pol beta primer extension/strand displacement, fluorescence kinetic; hit rate 1.3% among 340,000; Potency, µM (highest dose often 114 µM), hits mostly inhibitors
#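 Pol beta (10 nM) and compounds were preincubated 15 min at room temperature, then 50 nM substrate (final) started primer extension/strand displacement. Reads were taken at 0 and 10 min; concentration-response data were fitted to a four-parameter Hill equation.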
# POLK inh – qHTS for Inhibitors of Polymerase Kappa | hit rate 0.53% among 400,000 | AID 588579, 2011 | DNA polymerase kappa (Homo sapiens), Q9UBT6 | Potency, µM (top dose mostly 107 µM), most hits filed as inhibitors | purified Pol kappa, fluorescent DNA synthesis assay, 10 min
#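 Kinetic fluorescence screen: compound preincubated 15 min RT with 10 nM enzyme; 50 nM substrate (final) initiates; reads at 0/10 min.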
# Pol eta inh – qHTS for Inhibitors of Polymerase Eta; DNA polymerase eta (Homo sapiens), Q9Y253; recombinant Pol eta, fluorescent DNA replication assay; Potency, µM (doses to about 114 µM), actives largely listed as inhibitors; hit rate 1.2% among 390,000; AID 588591, 2011
# Target sequence (Q9Y253 whole entry, looked up): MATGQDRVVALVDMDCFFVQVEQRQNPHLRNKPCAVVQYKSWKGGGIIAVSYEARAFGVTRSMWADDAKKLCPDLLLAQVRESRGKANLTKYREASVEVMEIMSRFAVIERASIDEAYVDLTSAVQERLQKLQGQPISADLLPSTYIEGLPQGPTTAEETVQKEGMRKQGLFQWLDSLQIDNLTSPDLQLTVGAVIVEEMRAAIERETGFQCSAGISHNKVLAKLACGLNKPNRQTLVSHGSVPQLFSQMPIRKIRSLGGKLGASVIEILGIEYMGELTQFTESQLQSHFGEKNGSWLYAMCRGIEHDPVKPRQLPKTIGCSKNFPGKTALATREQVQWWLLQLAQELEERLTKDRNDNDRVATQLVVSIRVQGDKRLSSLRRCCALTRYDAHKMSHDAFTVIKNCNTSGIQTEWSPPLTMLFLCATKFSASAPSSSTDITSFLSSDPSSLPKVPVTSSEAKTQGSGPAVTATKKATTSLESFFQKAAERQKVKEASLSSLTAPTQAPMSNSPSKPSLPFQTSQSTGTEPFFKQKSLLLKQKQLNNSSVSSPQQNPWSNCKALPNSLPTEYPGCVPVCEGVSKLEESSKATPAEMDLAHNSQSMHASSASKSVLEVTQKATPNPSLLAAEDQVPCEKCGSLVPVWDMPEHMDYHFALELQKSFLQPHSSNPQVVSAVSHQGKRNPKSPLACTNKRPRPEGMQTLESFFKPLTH
#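 Pol eta (10 nM) was preincubated with compounds for 15 min at room temperature, after which fluorescent replication substrate (50 nM final) was added to start the reaction. Fluorescence was read kinetically at 0 and 10 min.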
# PI5P4K alpha inh – qHTS for Inhibitors of phosphatidylinositol 5-phosphate 4-kinase (PI5P4K). Phosphatidylinositol 5-phosphate 4-kinase type-2 alpha (Homo sapiens), P48426. PI5P4Kalpha enzyme, ADP-Glo luminescence, 60 min; stronger effect = lower value. max response, %. hit rate 1.2% among 330,000; active means max response of -50% or lower; inconclusive means between -30% and -50%; inactive means -30% or higher; further: value at the top dose of about 77 µM
#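 ADP-Glo luminescence end-point after a 60 min room-temperature kinase reaction. PI5P4Kalpha and substrate in HEPES pH 7.4 buffer with EGTA, 0.1% CHAPS and 5% DMSO; ATP at 5 microM final.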
# POLI inh – qHTS for Inhibitors of Polymerase Iota | Pol iota fluorescent replication assay, 10 min | DNA polymerase iota (Homo sapiens), Q9UNA4 | Potency, µM (titrated, usually from 115 µM), actives largely listed as inhibitors | hit rate 1% among 390,000
#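 Fluorescent replication assay read twice, at 0 min and 10 min after adding 50 nM (final) substrate. Enzyme (10 nM) and compounds were first incubated 15 min at room temperature; enzyme-free buffer wells were negative controls.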
# A number is an active result; - = inactive; ? = inconclusive; . = no result given; [ ] = another dose, or the depositor's remark. Unless noted, the call rests on the fitted dose curve; in most records, active means well fitted curve in the direction sought with a large enough effect; inconclusive means small, poorly fitted or top-dose-only effect, or another doubt; inactive means no such curve, though single readings can be large; an effect the other way counts as inactive or inconclusive.
SMILES,FEN1 inhibitor,Pol beta inh,POLK inh,Pol eta inh,PI5P4K alpha inh,POLI inh
CCNc1nc(NCC)n2c(SCC(=O)Nc3cccc(Cl)c3)nnc2n1,-,.,?,14µM,-,?
O=C(NCc1ccco1)c1ccccc1F,-,?,-,22µM,-,?
Cc1cccc2c(C(O)c3c[nH]c4c(C)cccc34)c[nH]c12,-,.,-,.,.,-
NS(=O)(=O)c1cccc(NC(=O)COC(=O)CC2CC3CCC2C3)c1 (stereo unspecified),-,-,-,-,-,-
COC(=O)C1=C(O)/C(=C\c2ccc(CNC(=O)C(=O)Nc3ccc(C)cc3)o2)N=C1C,-,?,-,?,-,?
N=C1/C(=C/c2coc3ccccc3c2=O)C(=O)N=C2SC(c3ccco3)=NN12,32µM,-,?,3.2µM,-78,?
COC(=O)c1sccc1S(=O)(=O)N(CC(=O)NCc1ccc(C)cc1)c1ccc(C)cc1,-,-,-,-,.,-
c1ccc(-c2nc3nonc3c3nc4ccccc4n23)cc1,-,45µM,-,-,.,-
COc1ccc(C=C(C#N)C(=O)c2ccccc2)cc1,.,.,.,.,-,.
N#Cc1ccc(C(=O)NCc2ccc3c(c2)CCN3C(=O)c2ccc(F)cc2)cc1,-,-,-,-,.,-
CCc1nc2ccc(C(=O)N3CCN(c4ccccc4)CC3)cn2c1N(CCC(C)C)CCN(C)C,.,.,.,.,-,.
Cc1ccccc1/C(N)=N/OC(=O)c1cccs1,-,-,-,-,-,-
Cc1nc(N=Nc2cc(S(=O)(=O)O)c3cc([N+](=O)[O-])cc(S(=O)(=O)O)c3c2)c(COP(=O)(O)O)c(C=O)c1O,7.5µM,2.8µM,9.5µM,0.63µM,.,5µM
CC1(C)CC(=O)C=C(NCCN2CCN(C(=S)NC3CCCCC3)CC2)C1,-,-,-,-,-,-
NC(C(=O)O)C(O)c1ccc(O)c(O)c1 (stereo unspecified),.,.,0.24µM,.,.,.
Cc1ccc(NC(=O)CSCC(=O)Nc2ncc3c(n2)CC(c2ccco2)CC3=O)cc1 (stereo unspecified),-,?,?,?,.,28µM
O=c1[nH]c(=S)[nH]c(-c2ccccc2)c1Cc1c(O)ccc2ccccc12,.,.,-,.,.,.
COc1ccc(Cn2c3nc4ccccc4nc3c3c(=O)n(Cc4ccco4)cnc32)cc1,.,35µM,.,.,.,.
CCc1ccc(C2C(C#N)=C(N)SC(N)=C2C#N)s1,?,-,?,?,-75,?
COc1cc(=O)n(C)c2c(OC[C@@H](O)C(C)(C)O)cccc12,.,.,-[12 µM],.,.,.
Cc1ccc(NC(=O)C2CCCN2C(=O)OCc2ccccc2)cc1F (stereo unspecified),-,-,79µM,-,-,?
Nc1ncccc1C(=O)OCC(=O)NC1CCCCCC1,-,.,-,79.4µM,?,-
COc1cccc(C(=O)Nc2cccc(C(=O)OCc3cc(=O)n4nc(C5CC5)sc4n3)c2)c1,-,-,-,-,.,-
O=C(O)CSc1nc(-c2ccc(Cl)cc2)nc2c1oc1ccccc12,-,56.2µM,-,?,-,-
COc1ccc(OC)c(CNC(=O)C2CCN(c3nc4ccccc4nc3C(F)(F)F)CC2)c1,-,-,-,-,.,-
Cc1ccc(C)c(CSC2=NN3CCCC(=O)N=C3S2)c1,-,?,-,-,-,-
COc1cc(O)c2c(c1)oc(=O)c1c3cc(O)c(O)cc3oc21,.,.,0.752µM,.,.,.
CN(C(=O)C(Cl)Cl)C1CC2C=CC1C2 (stereo unspecified),-,-,-,-,-,-
O=[N+]([O-])c1ccc(N=Nc2ccc(O)cc2O)cc1,-,?,-,-,-,-
COc1cccc(-c2cc(NC=O)c3ncc(-c4ccc(OC)c(OC)c4)n3c2)c1,.,.,.,.,-54.4,.
